Data on 1 sequence can be found in PMC7862700, “An all-to-all approach to the identification of sequence-specific readers for epigenetic DNA modifications on cytosine”.

What all share (experiment): DAPPL (digital affinity profiling via proximity ligation, sequencing); 10 mM Tris-HCl pH 7.5, 50 mM NaCl, 1 mM DTT, 4% glycerol, room temperature, 30 min; GST-TFs on glutathione beads, 16-mer random dsDNA library, 0.1% formaldehyde crosslink after washing; high values mean tight binding
The target in experiment [1] is T1, FEV (Homo sapiens, UniProt Q99581 1-238).
T1 sequence: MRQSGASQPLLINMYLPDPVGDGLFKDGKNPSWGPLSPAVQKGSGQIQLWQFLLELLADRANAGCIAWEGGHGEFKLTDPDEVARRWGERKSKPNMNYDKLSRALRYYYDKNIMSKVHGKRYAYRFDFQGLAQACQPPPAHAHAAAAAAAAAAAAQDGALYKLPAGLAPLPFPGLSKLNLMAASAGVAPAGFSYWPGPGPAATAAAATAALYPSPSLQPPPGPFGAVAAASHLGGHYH
Conditions: protein: recombinant; tags: N-terminal GST; dsDNA, one strand shown. Put shortly:
(§1)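 Binding signal is defined as a hexamer's read frequency for one factor over its frequency for the tag-only sample. To obtain reads, GST-fused human transcription factors were expressed in yeast, captured on glutathione beads, barcoded with DNA and pooled with that sample. Pools met 200 nmole of a 16-mer random double-stranded DNA library in Tris/NaCl/DTT/glycerol buffer for 30 min at room temperature before washing, 0.1% formaldehyde crosslinking, proximity ligation (BsaI/T4 ligase, 1 h, 37 °C), PCR and Illumina NextSeq500 sequencing.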

For experiment [2], the target named is ETV5 (Homo sapiens, UniProt P41161 1-510). Conditions: protein: recombinant; tags: N-terminal GST; dsDNA, one strand shown. The essentials:
as §1

Experiment [3] addresses HSF1 (Homo sapiens, UniProt Q00613 1-529). Conditions: protein: recombinant; tags: N-terminal GST; chain copies: 3; dsDNA, one strand shown. Put shortly:
as §1

Experiment [4] deals with T2, SPIC (Homo sapiens, UniProt Q8N5J4 1-248).
T2 sequence: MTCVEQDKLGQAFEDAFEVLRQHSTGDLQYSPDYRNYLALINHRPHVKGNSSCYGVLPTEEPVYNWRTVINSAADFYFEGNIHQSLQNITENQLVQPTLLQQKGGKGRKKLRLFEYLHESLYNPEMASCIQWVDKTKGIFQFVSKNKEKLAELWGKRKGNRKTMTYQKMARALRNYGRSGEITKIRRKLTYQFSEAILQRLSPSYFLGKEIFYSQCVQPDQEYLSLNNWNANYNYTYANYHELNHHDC
Conditions: protein: recombinant; tags: N-terminal GST; dsDNA, one strand shown. Put shortly:
as §1

The target of experiment [5] is ELF4 (Homo sapiens, UniProt Q99607 1-663). The following applies: protein: recombinant; tags: N-terminal GST; dsDNA, one strand shown. The essentials:
as §1

Experiment [6] deals with T3, ELK4 (Homo sapiens, UniProt P28324-2 1-405).
T3 sequence: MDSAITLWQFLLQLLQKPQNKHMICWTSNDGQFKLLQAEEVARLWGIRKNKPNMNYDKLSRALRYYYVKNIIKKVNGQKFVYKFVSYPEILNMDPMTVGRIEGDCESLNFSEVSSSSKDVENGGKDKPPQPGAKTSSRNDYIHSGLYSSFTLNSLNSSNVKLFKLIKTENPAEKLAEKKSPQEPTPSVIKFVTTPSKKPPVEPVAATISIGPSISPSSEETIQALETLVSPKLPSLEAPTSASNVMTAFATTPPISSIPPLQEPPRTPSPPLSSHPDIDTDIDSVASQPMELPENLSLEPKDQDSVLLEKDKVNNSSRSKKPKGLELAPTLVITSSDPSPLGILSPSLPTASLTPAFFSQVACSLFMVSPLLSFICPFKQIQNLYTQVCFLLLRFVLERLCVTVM
Conditions: protein: recombinant; tags: N-terminal GST; dsDNA, one strand shown. The essentials: as §1

For experiment [7], the target named is T4, ETV2 (Homo sapiens, UniProt O00321 1-342).
T4 sequence: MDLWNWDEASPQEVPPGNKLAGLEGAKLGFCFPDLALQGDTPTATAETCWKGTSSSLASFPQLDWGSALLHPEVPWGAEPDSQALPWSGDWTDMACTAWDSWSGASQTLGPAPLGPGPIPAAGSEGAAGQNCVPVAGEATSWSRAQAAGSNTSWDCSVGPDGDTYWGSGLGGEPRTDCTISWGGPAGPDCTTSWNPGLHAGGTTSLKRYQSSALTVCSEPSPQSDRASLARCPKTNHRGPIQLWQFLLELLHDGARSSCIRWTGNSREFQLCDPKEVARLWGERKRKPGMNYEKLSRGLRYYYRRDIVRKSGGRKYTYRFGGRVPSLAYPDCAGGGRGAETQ
The following applies: protein: recombinant; tags: N-terminal GST; dsDNA, one strand shown. Put shortly:
as §1

In experiment [8] the target is T5, ELF3 (Homo sapiens, UniProt P78545 1-371).
T5 sequence: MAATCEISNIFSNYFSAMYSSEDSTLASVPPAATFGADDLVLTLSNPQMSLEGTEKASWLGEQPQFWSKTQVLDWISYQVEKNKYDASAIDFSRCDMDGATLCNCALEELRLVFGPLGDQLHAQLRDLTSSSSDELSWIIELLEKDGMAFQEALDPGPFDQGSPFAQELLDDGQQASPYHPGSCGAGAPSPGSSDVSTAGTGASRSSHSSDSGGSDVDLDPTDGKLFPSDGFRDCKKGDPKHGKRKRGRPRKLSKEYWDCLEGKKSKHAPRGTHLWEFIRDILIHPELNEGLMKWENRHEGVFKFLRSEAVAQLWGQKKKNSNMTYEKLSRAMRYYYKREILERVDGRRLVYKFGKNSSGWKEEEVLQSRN
Conditions: protein: recombinant; tags: N-terminal GST; dsDNA, one strand shown. Put shortly: as §1

The target of experiment [9] is CRX (Homo sapiens, UniProt O43186 1-299). Conditions: protein: recombinant; tags: N-terminal GST; dsDNA, one strand shown. The essentials:
as §1

Experiment [10] deals with ETV1 (Homo sapiens, UniProt P50549 1-477). The following applies: protein: recombinant; tags: N-terminal GST; dsDNA, one strand shown. The essentials:
as §1

The target in experiment [11] is T6, ERF (Homo sapiens, UniProt P50548 1-548).
T6 sequence: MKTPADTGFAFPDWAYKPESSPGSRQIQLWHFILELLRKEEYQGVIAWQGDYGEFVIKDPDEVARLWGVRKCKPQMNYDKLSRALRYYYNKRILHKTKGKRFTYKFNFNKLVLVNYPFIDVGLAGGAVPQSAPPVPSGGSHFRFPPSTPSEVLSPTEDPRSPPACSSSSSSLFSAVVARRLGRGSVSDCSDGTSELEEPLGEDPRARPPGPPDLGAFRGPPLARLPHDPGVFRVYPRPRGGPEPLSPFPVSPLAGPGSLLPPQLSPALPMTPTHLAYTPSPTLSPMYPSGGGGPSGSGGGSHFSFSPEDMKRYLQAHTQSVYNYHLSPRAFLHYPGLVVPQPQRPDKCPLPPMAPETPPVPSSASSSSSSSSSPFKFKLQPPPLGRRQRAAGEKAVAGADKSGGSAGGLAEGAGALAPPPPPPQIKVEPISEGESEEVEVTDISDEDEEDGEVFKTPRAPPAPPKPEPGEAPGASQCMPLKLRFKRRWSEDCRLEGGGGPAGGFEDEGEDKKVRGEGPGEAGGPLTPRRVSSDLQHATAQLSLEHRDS
Conditions: protein: recombinant; tags: N-terminal GST; dsDNA, one strand shown. Put shortly: as §1

The target in experiment [12] is T7, ETV3L (Homo sapiens, UniProt Q6ZN32 1-361).
T7 sequence: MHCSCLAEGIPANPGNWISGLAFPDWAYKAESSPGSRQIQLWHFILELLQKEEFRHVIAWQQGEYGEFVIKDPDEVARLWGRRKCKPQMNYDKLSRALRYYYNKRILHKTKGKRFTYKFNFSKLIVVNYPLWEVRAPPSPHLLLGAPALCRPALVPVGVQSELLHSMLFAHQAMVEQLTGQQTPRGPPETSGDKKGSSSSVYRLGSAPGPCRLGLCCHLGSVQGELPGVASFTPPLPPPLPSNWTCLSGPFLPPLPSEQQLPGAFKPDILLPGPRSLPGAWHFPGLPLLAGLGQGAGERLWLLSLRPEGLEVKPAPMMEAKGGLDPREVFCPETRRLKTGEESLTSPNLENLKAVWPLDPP
Conditions: protein: recombinant; tags: N-terminal GST; dsDNA, one strand shown. The essentials: as §1

The target in experiment [13] is T8, ETS2 (Homo sapiens, UniProt P15036 1-469).
T8 sequence: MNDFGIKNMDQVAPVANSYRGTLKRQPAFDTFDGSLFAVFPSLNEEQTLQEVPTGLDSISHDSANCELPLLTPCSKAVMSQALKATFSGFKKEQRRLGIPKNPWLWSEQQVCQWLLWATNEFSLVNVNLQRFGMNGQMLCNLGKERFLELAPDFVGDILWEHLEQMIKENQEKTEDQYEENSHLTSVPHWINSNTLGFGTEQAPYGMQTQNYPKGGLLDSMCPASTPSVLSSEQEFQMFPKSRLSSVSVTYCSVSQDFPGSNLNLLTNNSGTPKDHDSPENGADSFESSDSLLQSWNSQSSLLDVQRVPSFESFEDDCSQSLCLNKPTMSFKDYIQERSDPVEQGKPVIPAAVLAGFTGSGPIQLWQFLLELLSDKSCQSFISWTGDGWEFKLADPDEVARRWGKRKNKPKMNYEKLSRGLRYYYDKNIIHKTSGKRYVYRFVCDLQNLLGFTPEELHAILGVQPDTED
The following applies: protein: recombinant; tags: N-terminal GST; dsDNA, one strand shown. Put shortly: as §1

Experiment [14] concerns the target T9, SPDEF (Homo sapiens, UniProt O95238 1-335).
T9 sequence: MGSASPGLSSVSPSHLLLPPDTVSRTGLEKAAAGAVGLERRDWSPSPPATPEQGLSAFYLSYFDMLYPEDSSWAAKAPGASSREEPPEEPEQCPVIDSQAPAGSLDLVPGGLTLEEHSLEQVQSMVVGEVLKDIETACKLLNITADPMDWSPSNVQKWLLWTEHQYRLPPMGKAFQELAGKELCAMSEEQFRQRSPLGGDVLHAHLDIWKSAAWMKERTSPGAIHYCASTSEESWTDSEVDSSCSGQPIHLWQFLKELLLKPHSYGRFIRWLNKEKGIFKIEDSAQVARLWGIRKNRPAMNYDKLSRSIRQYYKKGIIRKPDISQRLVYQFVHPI
The following applies: protein: recombinant; tags: N-terminal GST; dsDNA, one strand shown. The essentials:
as §1

The target of experiment [15] is T10, ETV7 (Homo sapiens, UniProt Q9Y603 1-341).
T10 sequence: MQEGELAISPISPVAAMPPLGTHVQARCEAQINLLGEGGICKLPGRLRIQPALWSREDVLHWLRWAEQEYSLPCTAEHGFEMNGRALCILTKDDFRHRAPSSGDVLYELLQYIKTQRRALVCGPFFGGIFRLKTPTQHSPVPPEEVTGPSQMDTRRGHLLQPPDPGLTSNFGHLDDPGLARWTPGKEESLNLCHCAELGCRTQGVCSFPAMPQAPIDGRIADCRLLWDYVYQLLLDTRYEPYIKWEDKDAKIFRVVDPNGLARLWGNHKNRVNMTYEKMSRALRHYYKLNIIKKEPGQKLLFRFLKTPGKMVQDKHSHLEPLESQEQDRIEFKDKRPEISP
The following applies: protein: recombinant; tags: N-terminal GST; dsDNA, one strand shown. Put shortly:
as §1

In experiment [16] the target is T11, ELF5 (Homo sapiens, UniProt Q9UKW6-2 1-255).
T11 sequence: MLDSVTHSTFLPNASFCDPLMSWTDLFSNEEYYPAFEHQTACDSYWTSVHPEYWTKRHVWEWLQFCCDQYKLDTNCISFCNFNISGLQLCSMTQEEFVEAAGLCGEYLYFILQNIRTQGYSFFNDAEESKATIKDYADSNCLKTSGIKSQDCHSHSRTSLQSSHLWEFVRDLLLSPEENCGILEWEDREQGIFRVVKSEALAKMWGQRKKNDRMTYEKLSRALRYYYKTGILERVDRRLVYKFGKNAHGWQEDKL
Conditions: protein: recombinant; tags: N-terminal GST; dsDNA, one strand shown. Put shortly:
as §1

For experiment [17], the target named is T12, ETV3 (Homo sapiens, UniProt P41162-2 1-143).
T12 sequence: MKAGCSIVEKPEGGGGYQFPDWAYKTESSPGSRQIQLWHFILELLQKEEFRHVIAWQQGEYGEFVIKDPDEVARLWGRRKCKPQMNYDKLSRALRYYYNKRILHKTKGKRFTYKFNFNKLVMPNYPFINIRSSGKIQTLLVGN
The following applies: protein: recombinant; tags: N-terminal GST; dsDNA, one strand shown. The essentials:
as §1

Experiment [18] addresses ETV6 (Homo sapiens, UniProt P41212 1-452). The following applies: protein: recombinant; tags: N-terminal GST; dsDNA, one strand shown. Put shortly:
as §1

HSF1, sequence (Q00613 whole entry): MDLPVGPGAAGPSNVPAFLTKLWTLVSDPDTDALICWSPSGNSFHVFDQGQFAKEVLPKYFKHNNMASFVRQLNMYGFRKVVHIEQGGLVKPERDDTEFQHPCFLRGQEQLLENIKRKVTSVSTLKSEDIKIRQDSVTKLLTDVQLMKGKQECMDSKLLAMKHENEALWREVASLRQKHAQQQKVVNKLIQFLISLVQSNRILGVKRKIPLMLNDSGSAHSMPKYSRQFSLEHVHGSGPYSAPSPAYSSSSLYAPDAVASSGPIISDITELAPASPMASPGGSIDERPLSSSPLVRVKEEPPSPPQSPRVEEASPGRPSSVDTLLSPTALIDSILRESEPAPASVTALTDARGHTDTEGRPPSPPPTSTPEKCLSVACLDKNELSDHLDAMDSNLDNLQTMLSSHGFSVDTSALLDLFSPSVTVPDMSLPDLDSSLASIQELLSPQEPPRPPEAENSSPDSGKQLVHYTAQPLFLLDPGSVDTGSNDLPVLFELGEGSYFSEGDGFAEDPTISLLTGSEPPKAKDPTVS
ETV1, sequence (P50549 whole entry): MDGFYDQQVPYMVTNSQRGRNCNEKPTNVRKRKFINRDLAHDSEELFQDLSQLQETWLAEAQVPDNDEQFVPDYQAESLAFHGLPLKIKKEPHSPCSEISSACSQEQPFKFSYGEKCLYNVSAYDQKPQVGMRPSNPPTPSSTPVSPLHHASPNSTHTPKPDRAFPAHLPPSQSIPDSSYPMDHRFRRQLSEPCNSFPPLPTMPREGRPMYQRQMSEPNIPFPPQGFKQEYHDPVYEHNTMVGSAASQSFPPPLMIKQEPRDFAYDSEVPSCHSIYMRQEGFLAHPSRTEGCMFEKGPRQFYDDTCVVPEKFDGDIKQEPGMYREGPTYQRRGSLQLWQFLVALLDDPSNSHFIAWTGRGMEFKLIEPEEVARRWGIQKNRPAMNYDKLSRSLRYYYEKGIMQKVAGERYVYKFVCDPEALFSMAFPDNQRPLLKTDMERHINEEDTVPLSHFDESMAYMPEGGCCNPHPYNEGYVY
ELF4, sequence (Q99607 whole entry): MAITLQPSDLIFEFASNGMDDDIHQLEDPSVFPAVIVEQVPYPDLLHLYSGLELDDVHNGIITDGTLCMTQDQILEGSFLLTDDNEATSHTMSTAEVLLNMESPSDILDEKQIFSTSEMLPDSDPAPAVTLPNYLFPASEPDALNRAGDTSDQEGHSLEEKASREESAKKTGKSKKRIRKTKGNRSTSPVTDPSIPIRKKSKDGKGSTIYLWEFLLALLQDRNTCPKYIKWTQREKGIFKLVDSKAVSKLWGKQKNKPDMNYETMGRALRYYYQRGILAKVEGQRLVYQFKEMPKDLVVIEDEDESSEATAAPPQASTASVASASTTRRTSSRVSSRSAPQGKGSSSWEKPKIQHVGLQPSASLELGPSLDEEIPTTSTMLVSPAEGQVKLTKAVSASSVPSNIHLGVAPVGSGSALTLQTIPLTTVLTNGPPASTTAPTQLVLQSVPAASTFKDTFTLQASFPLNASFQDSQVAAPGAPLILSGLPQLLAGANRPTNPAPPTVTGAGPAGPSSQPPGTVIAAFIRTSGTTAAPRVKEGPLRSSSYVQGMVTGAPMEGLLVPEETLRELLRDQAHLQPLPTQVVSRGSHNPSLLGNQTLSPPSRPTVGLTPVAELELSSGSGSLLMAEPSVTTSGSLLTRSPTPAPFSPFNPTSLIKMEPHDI
ETV5, sequence (P41161 whole entry): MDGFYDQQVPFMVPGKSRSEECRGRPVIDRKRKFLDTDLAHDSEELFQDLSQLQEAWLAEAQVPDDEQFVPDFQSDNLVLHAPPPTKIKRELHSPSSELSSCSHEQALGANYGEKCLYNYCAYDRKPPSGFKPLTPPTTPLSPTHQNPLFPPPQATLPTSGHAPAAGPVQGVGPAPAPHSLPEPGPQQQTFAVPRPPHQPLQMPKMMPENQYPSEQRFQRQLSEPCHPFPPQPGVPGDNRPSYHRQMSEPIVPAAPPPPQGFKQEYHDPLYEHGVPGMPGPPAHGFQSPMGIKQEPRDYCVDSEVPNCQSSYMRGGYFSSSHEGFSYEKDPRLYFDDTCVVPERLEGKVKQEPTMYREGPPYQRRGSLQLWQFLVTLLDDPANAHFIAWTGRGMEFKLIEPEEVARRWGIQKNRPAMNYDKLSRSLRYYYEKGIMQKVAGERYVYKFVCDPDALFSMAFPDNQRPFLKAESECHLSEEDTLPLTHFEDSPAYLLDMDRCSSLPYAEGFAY
ETV6, sequence (P41212 whole entry): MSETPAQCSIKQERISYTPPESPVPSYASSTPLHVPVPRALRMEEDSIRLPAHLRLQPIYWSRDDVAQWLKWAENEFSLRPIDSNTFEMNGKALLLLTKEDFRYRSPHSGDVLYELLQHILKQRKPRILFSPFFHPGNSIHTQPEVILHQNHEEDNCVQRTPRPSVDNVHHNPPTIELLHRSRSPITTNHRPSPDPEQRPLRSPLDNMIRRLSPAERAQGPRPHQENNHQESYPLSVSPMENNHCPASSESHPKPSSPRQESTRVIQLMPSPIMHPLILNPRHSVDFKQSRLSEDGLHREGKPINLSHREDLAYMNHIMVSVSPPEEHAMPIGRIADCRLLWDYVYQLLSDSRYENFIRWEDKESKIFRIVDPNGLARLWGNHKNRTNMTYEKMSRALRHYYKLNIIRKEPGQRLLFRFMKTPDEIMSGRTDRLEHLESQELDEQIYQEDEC
CRX, sequence (O43186 whole entry): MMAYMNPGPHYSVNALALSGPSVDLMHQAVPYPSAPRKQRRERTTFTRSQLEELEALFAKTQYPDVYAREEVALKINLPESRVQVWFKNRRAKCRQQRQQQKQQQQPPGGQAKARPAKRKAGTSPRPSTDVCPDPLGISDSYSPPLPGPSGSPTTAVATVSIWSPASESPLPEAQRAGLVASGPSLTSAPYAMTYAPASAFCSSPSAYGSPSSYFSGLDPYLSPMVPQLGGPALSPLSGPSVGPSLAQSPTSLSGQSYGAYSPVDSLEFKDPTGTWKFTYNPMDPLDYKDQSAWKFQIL

As for TCTTAC, the binding signal in experiment [1] was 1.23 fold enrichment (6-mer frequency, TF over GST control); in [2], 1.28 fold enrichment (6-mer frequency, TF over GST control); in [3], 1.23 fold enrichment (6-mer frequency, TF over GST control); in experiment [4], 1.29 fold enrichment (6-mer frequency, TF over GST control); in [5], 1.27 fold enrichment (6-mer frequency, TF over GST control); in [6] it was 1.34 fold enrichment (6-mer frequency, TF over GST control). Moreover, the binding signal is 1.39 fold enrichment (6-mer frequency, TF over GST control) in experiment [7]; 1.13 fold enrichment (6-mer frequency, TF over GST control) in experiment [8]; 1.7 fold enrichment (6-mer frequency, TF over GST control) in experiment [9]; 1.32 fold enrichment (6-mer frequency, TF over GST control) in experiment [10]; 1.29 fold enrichment (6-mer frequency, TF over GST control) in [11]; 1.3 fold enrichment (6-mer frequency, TF over GST control) in experiment [12]. For the same sequence, the binding signal is 1.21 fold enrichment (6-mer frequency, TF over GST control) in [13]; 1.36 fold enrichment (6-mer frequency, TF over GST control) in experiment [14]; 1.31 fold enrichment (6-mer frequency, TF over GST control) in experiment [15]; 1.24 fold enrichment (6-mer frequency, TF over GST control) in [16]; 1.27 fold enrichment (6-mer frequency, TF over GST control) in experiment [17]; 1.33 fold enrichment (6-mer frequency, TF over GST control) in [18].
